Data reported in the supplement of paper PMC6555819.

Tests used:
Experiment in all cases: PBM binding z-score (relative to random genomic background probes); higher = stronger binding; sequences stand for … in GC…GCGATTGACAGCGTAGAATGAAGG
[1] = system: FXR:RXRa (NR concentration 270 nM, RXRa partner concentration 90 nM)
Outline: (§1)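 Custom Agilent 4×180K protein-binding microarrays carried double-stranded probes, each with a 34-nt variable region. These regions held direct-repeat seeds, single-nucleotide variants, half-site ablations and random human genomic background sequences. Ligand-free nuclear receptor dimers were incubated on the arrays for 1 h, antibodies against each partner (one per run) detected binding, and scanned fluorescence was regression-normalized. Binding z-scores take the random background probes as reference.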

[2] = system: LXRa:RXRa (NR concentration 270 nM, RXRa partner concentration 90 nM)
Outline: as §1

[3] = system: LXRa homodimer (NR concentration 270 nM)
Outline: as §1

[4] = system: LXRb:RXRa (NR concentration 270 nM, RXRa partner concentration 90 nM)
Outline: as §1

[5] = system: LXRb homodimer (NR concentration 270 nM)
Outline: as §1

[6] = system: PPARa:RXRa (NR concentration 270 nM, RXRa partner concentration 90 nM)
Outline: as §1

[7] = system: PPARg:RXRa (NR concentration 180 nM, RXRa partner concentration 90 nM)
Outline: as §1

[8] = system: PPARg:RXRa 270nM:90nM, anti-RXR (NR concentration 270 nM, RXRa partner concentration 90 nM)
Outline: as §1

[9] = system: PPARg:RXRa 30nM:10nM, anti-RXR (NR concentration 30 nM, RXRa partner concentration 10 nM)
Outline: as §1

[10] = system: PPARg:RXRa 90nM:30nM, anti-RXR (NR concentration 90 nM, RXRa partner concentration 30 nM)
Outline: as §1

[11] = system: PPARg:RXRa DBDmut IVT, anti-RXR (DBD mutation: RXRa K156A/R161A, NR concentration 270 nM, RXRa partner concentration 90 nM)
Outline: as §1

[12] = system: PPARg:RXRa IVT, anti-PPARg (NR concentration 270 nM, RXRa partner concentration 90 nM)
Outline: as §1

[13] = system: PPARg DBDmut:RXRa IVT, anti-PPARg (DBD mutation: PPARg1 K132A/R137A, NR concentration 270 nM, RXRa partner concentration 90 nM)
Outline: as §1

[14] = system: PPARg DBDmut IVT, anti-PPARg (DBD mutation: PPARg1 K132A/R137A, NR concentration 270 nM)
Outline: as §1

[15] = system: PPARg homodimer (NR concentration 180 nM)
Outline: as §1

[16] = system: PXR:RXRa (NR concentration 270 nM, RXRa partner concentration 90 nM)
Outline: as §1

[17] = system: PXR homodimer (NR concentration 270 nM)
Outline: as §1

[18] = system: RARa:RXR (NR concentration 270 nM, RXRa partner concentration 90 nM)
Outline: as §1

[19] = system: RARa homodimer (NR concentration 270 nM)
Outline: as §1

[20] = system: RARb:RXRa (NR concentration 270 nM, RXRa partner concentration 90 nM)
Outline: as §1

Sequence	PBM binding z-score [1]	PBM binding z-score [2]	PBM binding z-score [3]	PBM binding z-score [4]	PBM binding z-score [5]	PBM binding z-score [6]	PBM binding z-score [7]	PBM binding z-score [8]	PBM binding z-score [9]	PBM binding z-score [10]	PBM binding z-score [11]	PBM binding z-score [12]	PBM binding z-score [13]	PBM binding z-score [14]	PBM binding z-score [15]	PBM binding z-score [16]	PBM binding z-score [17]	PBM binding z-score [18]	PBM binding z-score [19]	PBM binding z-score [20]
CAACCTAGGTCACAGAGGTCAAAGTCCGTGCGTA	7.56	6.89	7.7	6.74	2.06	6.1	7.27	6.89	3.63	6.19	5.47	5.9	0.378	-0.0572	6.18	6.95	12.5	7.87	2.8	5.39
CCTCGGAGGACAGAAGGTCAGAGCGGTCCGCTTT	1.42	1.8	0.0694	0.843	-0.863	1.78	-0.185	0.642	-0.618	0.0661	0.0292	-0.0958	-1.49	-1.9	1.2	1.91	-0.289	1.91	0.122	3.18
ATCGAAAGGTCGTGAGGTGATTATACAGAAAGGC	5.04	4.01	0.374	3.36	0.471	4.92	4.09	4.21	1.66	2.92	0.336	1.93	1.12	1.16	1.42	3.14	0.165	3.89	0.608	4.08
AGTCAAAGTTCAGGACGAGGTGACGTAAAGCACG	4.38	3.95	1.24	1.82	0.0614	3.67	4.83	5.11	2.14	4.25	-0.365	2.55	-0.0177	-0.0513	2.73	3.51	1.23	3.58	0.938	4.46
CGTCCAAGGTCTGAGAGGTCAGTGAATGCCGAGT	1.6	1.76	0.726	1.58	-0.51	2.29	-0.0569	0.729	-0.614	-0.154	0.28	0.77	-0.424	-1.57	1.81	2.94	1.65	2.79	0.0831	3.24
CGAACTAGGTCACCGGAAGGTCAAAGTCCGCATG	6.15	5.95	4.65	5.17	0.515	6.04	9.75	7.7	5.33	7.57	7.98	8.54	0.875	0.855	8.74	5.95	2.08	7.52	2.97	5.2
TCTGCTAAGTCAGTTGGTCAGCTAACGAGCTGCC	-0.309	-0.429	-0.729	-0.89	-0.474	-0.235	-1.04	0.263	1.09	0.712	0.523	0.0659	-0.684	-0.363	-1.05	-0.607	-0.707	-0.273	-1.36	0.0945
CGTCAAAGTTCAACTAAGGTATCGTAAAGCACGC	7.21	6.22	4.37	4.24	2.23	5.15	4.83	5.57	2.02	4.5	0.0447	1.92	1.2	0.78	3.06	5.09	3.7	4.2	2.1	5.24
GCTCTTAGTTGAAAGGGCAACCGAATGATTCTCG	0.354	0.538	0.194	0.812	-0.185	1.77	0.987	2.26	0.632	1.71	0.37	0.474	0.11	-0.335	0.85	0.654	-0.0314	1.47	-0.318	2.08
CGTCCAAGGTCCAGGTCAGTGAAAGAGACTCGAA	0.579	0.595	0.0341	0.462	-0.914	1.17	0.0886	0.162	-0.651	-0.258	0.342	0.512	-0.921	-0.937	0.811	0.618	-0.111	0.904	0.0146	2.52
CGAACGAGGGCATGAGTTGCTAGCAAATGCCGAT	0.106	0.132	-0.624	0.0886	-1.12	1.35	1.1	1.52	0.000453	0.931	3.04	1.87	-0.188	-0.705	-0.0181	0.336	-0.327	0.293	-0.816	1.82
TCATATAGGTAAATGCTAGGCGAAAGTCCGATCT	0.564	0.758	0.304	0.58	-0.0313	0.932	0.63	2.22	3.7	2.88	3.99	1.93	1.19	0.583	0.561	0.4	0.459	0.458	0.728	0.249
CAAACTAGGACAAGAGGTCAAAGTCCGCTTCCCG	4.96	5.72	5.89	4.83	1.83	5.48	5.75	6.56	4.76	6.29	5.17	5.25	1.06	0.504	3.1	5.45	2.97	5.92	0.963	4
TCTGCTAGGTCAGTTGGTCAACTAACGAGCTGCC	0.974	0.627	-0.58	0.38	0.371	1.63	1.12	2.14	1.02	1.81	2.83	3.32	0.661	0.786	-0.104	0.269	-0.861	0.622	-0.954	3.27
TCTGCTAGGTCTACGATGGTCAGCTAATCTGCTA	-0.634	-0.811	-1.12	-0.871	-0.759	-0.453	-0.582	-0.0115	1.48	0.437	0.395	-0.0472	-1.03	-0.797	-2.36	-0.731	-1.3	-1.07	-0.904	-0.194
